# Test results: ChEMBL document CHEMBL3433997, “St. Jude Leishmania screening dataset” (2016)
# Target: Glucose transporter (Leishmania mexicana) (UniProt O61059)
# Test: ST_JUDE_LEISH: Cytotoxicity at 2uM final concentration against transgenic Leishmania Mexicana promastigotes LmGT2 that are glucose transport deficient and complemented with the L. Mexicana glucose transporter 2. Activity is measured by DNA content using SYBR green in vitro
# Assay type: functional
row,Compound,inhibition [%]
1,COc1ccc(Nc2nccc(N3CCC(NC(=O)c4cc5ccccc5s4)C3)n2)cc1 (stereo not given),-1.61
2,CCCCCCCc1c(C)nc2cccc(OC)c2c1O,33.9
3,CC(C)(C)OC(=O)c1c(NC(=O)/C=C/c2ccc(O)c(O)c2)sc2c1CCCC2,-0.95
4,COc1ccc(S(=O)(=O)NCCCC2CCN(CCCCCNC(=O)C=Cc3ccc(Cl)c(Cl)c3)CC2)cc1,3.65
5,N=C1NC(=N)N(OCCCCCCON2C(=N)NC(=N)NC2C=Cc2ccccc2)C(C=Cc2ccccc2)N1 (stereo not given),10.7
6,Clc1ccc2nnc(-c3c(Cl)cccc3Cl)n2n1,2.05
7,Cn1cnc(CCNC(=O)c2ccc(-c3ccc(-c4nc5cc(C(F)(F)F)ccc5[nH]4)s3)cc2)c1,3.14
8,Cc1cc(C(F)(F)F)n2nc(C(=O)N(Cc3cncn3Cc3ccccc3F)CC3CC3)cc2n1,-0.18
9,CCN(C)CCCn1c(N(C)C)nc2cc(-n3cnc4cc(-c5ccc(Cl)cc5)sc4c3=O)ccc21,3.62
10,CC(CCc1ccccc1)NCC(O)c1ccc2c(c1)S(=O)(=O)c1ccccc1N2 (stereo not given),2.14
11,CN1CCN(c2ncnc3ccc(NC(=O)Nc4ccc(Cl)c(Cl)c4)cc23)CC1,5.24
12,Nc1nc(N)c2c(ccc3nn(Cc4ccccc4)cc32)n1,-0.15
13,COc1cccc(NC(=O)Cn2c(C)c(C#N)c3ccccc32)c1,3.36
14,CC(=O)Nc1cccc(C(=O)Nc2cccc(-c3cccc(-c4nc5ccccc5[nH]4)c3)c2)c1,17.4
15,Cc1cccn2c(=O)c3cc(C(=O)NCCN4CCOCC4)c(=N)n(CCc4ccccc4)c3nc12,0.41
16,O=C(NC1CC1)c1cnc(N2CCC(COc3cccc(F)c3)CC2)c(Cl)c1,0.22
17,CNc1c2c(nc3ccc(NC(=O)CCCCCCc4ccccc4)cc13)CCCC2,4.32
18,CCOC(=O)c1cn(CC)c2cc(OCc3ccccc3)ccc2c1=O,4.59
19,O=S(=O)(c1ccccc1C(F)(F)F)C1CC2CCC(C1)N2S(=O)(=O)c1ccc(Cl)c(C(F)(F)F)c1 (stereo not given),0.74
20,CC1CCC2(CC1)N=C(N)N=C(N)N2OCc1cc2ccccc2c2ccccc12 (stereo not given),2.97

row,Compound,inhibition [%]
1,O=C(NC1CC1)c1ccc(N2CCC(Cc3ccccc3)CC2)c([N+](=O)[O-])c1,3.45
2,O=S(=O)(Nc1ccc(CCN2CCCCC2CCN2CCCC2)cc1)c1ccc(-c2ccccc2)cc1 (stereo not given),3.63
3,Cc1cc2nc(-c3ccc(/C=C/C(=O)NCc4ccc(Cl)c(Cl)c4)cc3)[nH]c2cc1C,4.96
4,Cc1c(OC(C)C)nc2ccccc2c1C(=O)N[C@H](c1cccc(F)c1)C1CC1,-0.32
5,CS(=O)(=O)N1CC2(CCN(CCC(NC(=S)Nc3ccccc3)c3ccc(Cl)c(Cl)c3)CC2)c2ccccc21 (stereo not given),-0.39
6,COc1cc(OC)cc(C(=O)Nc2cccc(-c3cn4ccc(C)cc4n3)c2)c1,5.98
7,CN(C)CCN(C)Cc1cccc(-c2ccc3c(Nc4cc(O)c(Cl)cc4F)ccnc3c2)c1,-2.95
8,CC(=O)Nc1cccc(C(=O)Nc2cccc(-c3csc(-c4nc5ccccc5[nH]4)c3)c2)c1,3.14
9,COc1cc2c(c(Cl)c1OC)CCN(C(=O)C(F)(F)F)CC2c1ccccc1 (stereo not given),4.64
10,CCCC(N)C(=O)NC1CCN(c2c(F)c(N)c3c(=O)c(C(=O)O)cn4c3c2Oc2ccccc2-4)C1 (stereo not given),76.2
11,CC(=O)C1=NN(c2ccc(C)cc2)C(c2cccs2)N1c1ccccc1 (stereo not given),2.11
12,COc1cc(OCCCN(C)Cc2ccc(OC)c(OC)c2)ccc1NC(=O)c1cccc2c(O)c3cccc(F)c3nc12,0.63
13,COc1nc2c(CCN3CC[C@H](NCc4cc(C#N)c5c(c4)CCO5)[C@H](O)C3)ccnc2cc1F,0.58
14,COc1ccc2ncc(F)c(CCN3CC[C@H](NCc4cc5c(s4)CCCN5)[C@H](O)C3)c2n1,2.43
15,c1cn(-c2ccc(CNc3nccc(Nc4ccc(OCCN5CCOCC5)cc4)n3)cc2)cn1,0.98
16,O=C(c1ccc([N+](=O)[O-])o1)N1CCN(c2ccccc2)CC1,1.09
17,CC(C)N1CCC(N(Cc2ccc(-c3ccc(C(F)(F)F)cc3)cc2)C(=O)Cn2c(CCc3cccc(F)c3F)cc(=O)c3ccccc32)CC1,1.16
18,CCC(CC)n1c(C)cc2c3c(N)nc(N)nc3ccc21,70.8
19,CCN(CC)CCN(Cc1ccc(-c2ccc(C(F)(F)F)cc2)cc1)C(=O)Cn1c(CCc2ccc(F)c(F)c2F)nc(=O)c2ccccc21,10.2
20,O=C(/C=C/c1ccc2ccccc2c1)NCC1(c2ccc(-c3ccccc3)cc2)CCOCC1,3.08
